The list is not random: actives were taken first. Their share in the collection is about 2.4%.
Pol kappa inh-1 = blocks human DNA polymerase kappa activity. Q9UBT6. purified Pol kappa, fluorescent DNA synthesis assay, 10 min. Potency, µM (titrated, usually from 107 µM), for the others: at the top dose activity, negative = inhibition, hits mostly inhibitors. 0.53% of 400,000 active; further: potency means the concentration at half of the fitted maximal effect; on the % scale 0 is the no-effect control and ±100 the full control effect
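10 nM Pol kappa preincubated 15 min at room temperature with compounds, then reaction started with substrate at 50 nM final. Fluorescence read kinetically at 0 and 10 min; buffer-only wells served as negative control.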
POLB inh = inhibitors of human DNA polymerase beta. 1.3% of 340,000 active. Pol beta primer extension/strand displacement, fluorescence kinetic. Potency, µM (top dose mostly 114 µM), inactives show at the highest dose activity change, negative = inhibition, actives largely listed as inhibitors. P06746; further: potency means the concentration at half of the fitted maximal effect; on the % scale 0 is the no-effect control and ±100 the full control effect
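Reaction started by 50 nM substrate onto compound-treated Pol beta (10 nM, 15 min preincubation, room temperature); plates read at 0 min and 10 min. Normalized concentration-effect data fitted by four-parameter Hill equation.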
FEN1 inh-1 = blocks human flap endonuclease 1; P39748; Recombinant FEN1 flap cleavage, fluorescence, 15 min; Potency, µM (doses to about 114 µM), for inactives: at the top dose activity change, negative = inhibition, most hits filed as inhibitors; 0.35% of 390,000 active; AID 588795; further: potency means the concentration at half of the fitted maximal effect; on the % scale 0 is the no-effect control and ±100 the full control effect; nearly all actives have a fitted effect of over 65% in size
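FEN1 at 10 nM, compound pretreatment for 15 min (room temperature), 50 nM final substrate to initiate; endpoint reads at 0 and 15 min; DMSO-only plates used as vehicle background.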
Pol iota inh = DNA polymerase iota (human) inhibition; Q9UNA4; Pol iota fluorescent replication assay, 10 min; Potency, µM (doses to about 115 µM), for inactives: at the top dose activity, negative = inhibition, most hits filed as inhibitors; 1% of 390,000 active; AID 588590; further: potency means the concentration at half of the fitted maximal effect
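Pol iota at 10 nM preincubated 15 min with compounds at room temperature; reaction started with fluorescent substrate, 50 nM final. Fluorescence read kinetically at 0 and 10 min; buffer-only wells as negative control.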
WRN helicase inh-1 = blocks human WRN helicase | WRN helicase unwinding, fluorescent forked duplex, kinetic | Q14191 | Potency, µM (titrated, usually from 114 µM), without a hit: top-dose activity change, negative = inhibition, actives largely listed as inhibitors | AID 651768 | 0.46% of 360,000 active; further: potency means the concentration at half of the fitted maximal effect; on the % scale 0 is the no-effect control and ±100 the full control effect; nearly all actives have a fitted effect of over 55% in size
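Kinetic red-fluorescence monitoring (525/598 nm) tracks WRN helicase activity after 100 nM fluorophore-quencher forked duplex and 2 mM ATP are added to 20 nM enzyme pretreated 15 min at room temperature with compound.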
Pol eta inh-1 = DNA polymerase eta (human) inhibition. Q9Y253. recombinant Pol eta, fluorescent DNA replication assay. Potency, µM (highest dose often 114 µM), without a hit: at the highest dose activity change, negative = inhibition, actives largely listed as inhibitors. 1.2% of 390,000 active; further: potency means the concentration at half of the fitted maximal effect; on the % scale 0 is the no-effect control and ±100 the full control effect
Target sequence (Q9Y253 whole entry, looked up): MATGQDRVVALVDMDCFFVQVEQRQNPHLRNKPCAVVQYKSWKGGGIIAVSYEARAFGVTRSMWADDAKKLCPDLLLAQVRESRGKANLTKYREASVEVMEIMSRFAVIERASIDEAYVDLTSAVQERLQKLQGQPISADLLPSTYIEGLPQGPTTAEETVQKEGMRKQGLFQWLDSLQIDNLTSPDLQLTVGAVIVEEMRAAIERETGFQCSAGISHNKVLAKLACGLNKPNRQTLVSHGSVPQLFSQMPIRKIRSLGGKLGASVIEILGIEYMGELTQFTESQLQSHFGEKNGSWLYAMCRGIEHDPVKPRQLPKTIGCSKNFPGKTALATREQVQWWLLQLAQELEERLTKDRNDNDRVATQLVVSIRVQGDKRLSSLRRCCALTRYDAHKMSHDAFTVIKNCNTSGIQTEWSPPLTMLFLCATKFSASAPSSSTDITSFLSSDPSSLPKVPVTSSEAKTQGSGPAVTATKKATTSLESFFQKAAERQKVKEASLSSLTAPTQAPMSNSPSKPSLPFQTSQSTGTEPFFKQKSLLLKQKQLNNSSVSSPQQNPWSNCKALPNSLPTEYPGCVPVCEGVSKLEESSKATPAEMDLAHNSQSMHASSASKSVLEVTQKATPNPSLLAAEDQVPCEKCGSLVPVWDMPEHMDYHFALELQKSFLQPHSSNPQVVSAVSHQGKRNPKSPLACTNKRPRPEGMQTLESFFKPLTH
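Pol eta (10 nM) was preincubated with compounds for 15 min at room temperature, after which fluorescent replication substrate (50 nM final) was added to start the reaction. Fluorescence was read kinetically at 0 and 10 min.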
PGK validate = TbPGK inhibition, hit validation; shares compounds with Pol kappa inh-1; TbPGK coupled GAPDH assay, Kinase-Glo luminescence; Potency, µM (top dose mostly 57.5 µM), for inactives: at the top dose activity change, negative = inhibition, hits mostly inhibitors; 79% of 500 active; further: potency means the concentration at half of the fitted maximal effect; on the % scale 0 is the no-effect control and ±100 the full control effect; nearly all actives have a fitted effect of over 65% in size
Pol iota confirm = Human Pol iota inhibitor confirmatory assay | shares compounds with Pol kappa inh-1 | Pol iota primer extension, TAMRA/BHQ fluorescence | Potency, µM, hits mostly inhibitors | 77% of 1,500 active | AID 720496; further: potency means the concentration at half of the fitted maximal effect
GALK confirm = galactokinase (human) inhibition, confirmation; AID 2015; 70% of 150 active; Potency, µM (titrated, usually from 115 µM), without a hit: at the highest dose activity, negative = inhibition, most hits filed as inhibitors; shares compounds with Pol eta inh-1; purified GALK, Kinase-Glo ATP depletion luminescence
GALK redox cs = redox cycling activity in phenol red-HRP assay; shares compounds with Pol eta inh-1; Phenol red-HRP H2O2 redox cycling, absorbance 600 nm; Potency, µM (doses to about 115 µM), without a hit: at the top dose activity change, negative = H2O2 signal, actives largely listed as inhibitors; 40% of 150 active
HEK293 tox = reduces HEK-293 cell viability in GALK counter-screen | shares compounds with Pol eta inh-1 | HEK-293 viability, ATP luminescence (CellTiter-Glo), 24/48 h | Potency, µM (series often up to 46.1 µM), for the others: at the top dose activity change, negative = cytotoxicity, most hits filed as inhibitors | 10% of 170 active | AID 2547; further: potency means the concentration at half of the fitted maximal effect; on the % scale 0 is the no-effect control and ±100 the full control effect
Pol kappa inh-2 = Pol kappa (human) inhibition, cherry-pick confirmation. Potency, µM, usual class: inhibitors. purified Pol-kappa, fluorescent strand-displacement substrate. 76% of 920 active. shares compounds with Pol eta inh-1. AID 720501; further: potency means the concentration at half of the fitted maximal effect
Pol eta inh-2 = Pol eta (human) inhibition, cherry-pick confirmation. 64% of 2,600 active. Potency, µM, actives largely listed as inhibitors. shares compounds with Pol eta inh-1. Pol eta primer extension, TAMRA/BHQ fluorescence, 10 min; further: potency means the concentration at half of the fitted maximal effect
FEN1 inh-2 = confirmation of human FEN1 inhibitors | shares compounds with FEN1 inh-1 | FEN1 flap cleavage, TAMRA/BHQ2 fluorogenic DNA substrate | Potency, µM, most hits filed as inhibitors | 79% of 880 active | AID 720498; further: potency means the concentration at half of the fitted maximal effect; nearly all actives have a fitted effect of over 60% in size
WRN helicase inh-2 = WRN helicase inhibition, cherry-pick retest; WRN helicase DNA unwinding, fluorescence kinetic; shares compounds with WRN helicase inh-1; 63% of 610 active; AID 720497; Potency, µM (highest dose often 57.1 µM), without a hit: top-dose activity, negative = inhibition, most hits filed as inhibitors; further: potency means the concentration at half of the fitted maximal effect; nearly all actives have a fitted effect of over 65% in size
TO DNA binding = DNA binding via thiazole orange displacement | Potency, µM (highest dose often 57.1 µM), for the others: at the highest dose activity change, negative = inhibition, most hits filed as inhibitors | thiazole orange DNA binding displacement, fluorescence | 10% of 610 active | shares compounds with WRN helicase inh-1;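 further: drop in dye fluorescence marks compound binding to DNA; potency means the concentration at half of the fitted maximal effect; on the % scale 0 is the no-effect control and ±100 the full control effect; nearly all actives have a fitted effect of over 60% in size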
BLM counter = blocks human BLM helicase in WRN counterscreen; shares compounds with WRN helicase inh-1; Recombinant BLM helicase DNA unwinding, red fluorescence; Potency, µM (top dose mostly 57.1 µM), for the others: top-dose activity change, negative = inhibition, hits mostly inhibitors; 60% of 610 active; further: potency means the concentration at half of the fitted maximal effect; nearly all actives have a fitted effect of over 60% in size
* = called active by the depositor; i = inactive; ? = inconclusive; . = no result given; [ ] = remark or other dose. The call rests on the fitted dose curve; in most records, active means well fitted curve in the direction sought with a large enough effect; inconclusive means small, poorly fitted or top-dose-only effect, or another doubt; inactive means no such curve, though single readings can be large; an effect the other way counts as inactive or inconclusive.

SMILES | Pol kappa inh-1 | POLB inh | FEN1 inh-1 | Pol iota inh | WRN helicase inh-1 | Pol eta inh-1 | PGK validate | Pol iota confirm | Pol eta inh-2 | FEN1 inh-2 | WRN helicase inh-2 | TO DNA binding | BLM counter | others
CCCOc1ccc(C(=O)CCN2CCN(C(=O)OCC)CC2)cc1 | -4% | -14% | -1% | 25% | ? | -12% | . | . | . | . | -16% | -6% | -18%
c1cnc(N2CCN(c3ncc4c(n3)CCNC4)CC2)nc1 | -30% | 45µM* | 8% | ? | . | 18µM* | . | 17* | 24* | 15* | 22µM* | ? | ? | Pol kappa inh-2=3*
Cc1ccc(-n2nc3cc(C)c(N)cc3n2)cc1 | -9% | 46% | -13% | 1% | -6% | -7% | . | . | . | . | . | . | .
COc1cc2nc(N3CCCCC3)nc(NC(C)C)c2cc1OC | -21% | . | ? | 31% | . | . | . | . | . | . | . | . | .
COc1ccc(-c2nc3cc(C(C)C)ccc3o2)cc1NC(=O)COc1ccc(C)cc1C | -2% | -18% | -5% | 12% | . | -21% | . | . | . | . | . | . | .
O=C1CC(=O)N(Cc2ccco2)C(=O)N1 | 8.9µM* | 8.9µM* | 28µM* | 3.2µM* | 25µM* | 3.5µM* | 0.92µM* | 3.4* | 5.4* | 24* | 7.6µM* | 30% | 4.3µM*
O=S(=O)(O)c1ccc(O)c2cc(Nc3ccccc3)ccc12 | 2.8µM* | . | 7.9µM* | ? | 0.95µM* | 0.79µM* | 0.65µM* | 0.67* | 0.76* | 8.5* | 0.43µM* | 9.6µM* | 0.061µM* | Pol kappa inh-2=0.53*
COc1cccc(CN(C(=O)c2ccco2)C2CCS(=O)(=O)C2)c1 (stereo unspecified) | -9% | -3% | 20% | 21% | -10% | 5% | . | . | . | . | . | . | .
CCNc1ccc2noc3c2c1C(=O)c1ccccc1-3 | 25µM* | 20µM* | 50µM* | 28µM* | 4.2µM* | ? | . | 75* | 76* | 85* | 3µM* | i | 7.6µM* | Pol kappa inh-2=67*
COC(=O)c1cc(O)cc(OC)c1Oc1cc(C)cc(O)c1C(=O)O | 11µM* | 3.2µM* | 50µM* | 13µM* | 20µM* | 3.5µM* | 1µM* | 13* | 12* | 76* | . | . | .
O=C(O)CC(CCc1ccccc1)OC1OC(CO)C(O)C(O)C1O (stereo unspecified) | 2µM* | 0.71µM* | 7.9µM* | 1.8µM* | ? | 0.79µM* | ? | 2.7* | 11* | 27* | 1.7µM* | -28% | 1.5µM* | GALK confirm=53µM*;GALK redox cs=-4%;HEK293 tox=9%
COc1ccc(C(=O)N/N=C/c2ccc(OC(=O)c3cccc4ccccc34)c([N+](=O)[O-])c2)cc1 | ? | 11µM* | -2% | ? | -14% | ? | . | ? | . | . | . | . | . | Pol kappa inh-2=67*
Cc1ccc(NC(=S)N2CCN(CCN3C(=O)c4cccc5cccc(c45)C3=O)CC2)cc1 | -16% | 25% | -2% | 12% | 3% | ? | 4% | . | . | . | . | . | .
CCOc1ccc(-c2nnc(SCC(=O)c3ccc(Br)cc3)n2-c2ccccc2)cc1 | -22% | -15% | 10% | ? | . | -6% | . | . | . | . | . | . | .
Cc1ccc2ccc(C(Nc3ccccn3)c3ccccc3)c(O)c2n1 (stereo unspecified) | -19% | 26% | -23% | 23% | -4% | -6% | . | . | . | . | . | . | .
CN(C)C(CNC(=O)c1cc(-c2ccco2)nc2ccccc12)c1ccccc1 (stereo unspecified) | 25µM* | . | ? | ? | ? | 11µM* | . | 34* | 76* | ? | . | . | .
CCOC(=O)/C=C/C(=O)N1CCc2ccccc21 | -5% | 30% | -2% | ? | -10% | 9% | . | . | . | . | . | . | .
Cc1c(N=Nc2c(-c3ccc([N+](=O)[O-])cc3)[nH]n(C(N)=S)c2=O)cccc1[N+](=O)[O-] | ? | -21% | ? | ? | ? | 50µM* | . | ? | ? | 67* | . | . | .
O=c1c(OC2OC(CO)C(O)C(O)C2OC2OC(CO)C(O)C(O)C2O)c(-c2ccc(O)cc2)oc2cc(O)cc(O)c12 (stereo unspecified) | 50µM* | 22µM* | ? | 28µM* | -10%[11.6 µM] | 11µM* | . | ? | ? | . | . | . | .
O=C(Nc1nnc(Cc2ccccc2)s1)C1CCN(C(=O)c2cccs2)CC1 | -16% | . | -12% | 26% | . | . | . | . | . | . | . | . | .
